The record followed here is PubChem BioAssay AID1259349 (Broad Institute, 2017).

Several values for one entry are separate records, joined by “and”; a condition that tells them apart may be missing. Identical values can stand only once. About 1,100 (6.5%) of roughly 17,000 compounds were called active.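 How the source made its calls: active means z-score of -3 or lower, meaning strong loss of probe binding signal; inactive means the rest.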 What follows is part of a selection rich in actives, with near analogues and random picks from the rest. The source holds several records for some structures; these can differ, active in one and inactive in another.

Sequence of Insulin-degrading enzyme (Homo sapiens) (P14735 42-1019 limits assumed): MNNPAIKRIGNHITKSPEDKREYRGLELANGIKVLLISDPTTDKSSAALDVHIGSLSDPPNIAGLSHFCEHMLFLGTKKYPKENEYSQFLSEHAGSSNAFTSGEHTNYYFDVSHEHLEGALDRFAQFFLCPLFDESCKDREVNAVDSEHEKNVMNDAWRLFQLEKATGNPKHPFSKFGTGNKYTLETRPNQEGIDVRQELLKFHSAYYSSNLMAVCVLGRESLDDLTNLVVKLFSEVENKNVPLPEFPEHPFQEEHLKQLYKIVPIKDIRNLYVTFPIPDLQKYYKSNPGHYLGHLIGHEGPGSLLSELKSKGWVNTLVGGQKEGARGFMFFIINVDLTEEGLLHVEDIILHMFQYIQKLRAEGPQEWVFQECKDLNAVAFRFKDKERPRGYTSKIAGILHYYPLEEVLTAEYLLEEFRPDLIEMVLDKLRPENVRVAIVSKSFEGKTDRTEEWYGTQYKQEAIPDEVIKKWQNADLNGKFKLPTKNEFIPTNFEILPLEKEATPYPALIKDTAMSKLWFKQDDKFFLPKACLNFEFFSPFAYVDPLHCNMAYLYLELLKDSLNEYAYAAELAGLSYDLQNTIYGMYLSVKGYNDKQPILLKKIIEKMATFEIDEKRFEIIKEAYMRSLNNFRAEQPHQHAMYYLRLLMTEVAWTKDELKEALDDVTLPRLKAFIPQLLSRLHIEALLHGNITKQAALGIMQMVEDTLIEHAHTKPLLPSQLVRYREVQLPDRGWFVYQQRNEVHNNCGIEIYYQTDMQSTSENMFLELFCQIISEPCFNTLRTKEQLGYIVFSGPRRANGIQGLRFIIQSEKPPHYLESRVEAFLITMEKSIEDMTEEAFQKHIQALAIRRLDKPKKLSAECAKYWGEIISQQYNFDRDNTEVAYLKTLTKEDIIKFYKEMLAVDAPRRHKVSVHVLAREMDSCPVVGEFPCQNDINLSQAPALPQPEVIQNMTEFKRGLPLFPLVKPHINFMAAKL

The experiment has as its target Insulin-degrading enzyme (Homo sapiens) (UniProt P14735). Description: displacers of FL-6b probe from IDE – biochemical, fluorescence anisotropy, probe displacement, primary screen (AID 1259349).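 Further: His-tagged human IDE residues 42-1019 made in E. coli with 30 nM FL-6b probe.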 Particulars: purified IDE, FL-6b probe fluorescence polarization; at 20 µM; stronger effect = lower value. (In general: Polarisation of emitted light reports the rotation of a fluorescent probe.)
`CCCNC(=O)N1[C@H](CO)[C@@H](c2ccc(-c3ccc(C(=O)N(C)C)cc3)cc2)[C@@H]1C#N`: the z-score was -1.53 (inactive).

Turning to `OC[C@H]1[C@H](c2ccc(-c3cccc(F)c3)cc2)[C@@H]2CN(Cc3cncnc3)CCCCN12`, the z-score was 0.665 (inactive). `O=C(c1cccnc1)N1CC(=O)N2[C@H](C1)[C@H](c1ccc(-c3ccccc3F)cc1)[C@@H]2CO`: the z-score is -1.28 (inactive). Take `COCC(=O)N1CCCCN2[C@H](CO)[C@H](c3ccc(-c4ccc(OC)cc4)cc3)[C@H]2C1`: the z-score was -1.33 (inactive). Consider `COc1ccc(C#Cc2ccc([C@H]3[C@H]4CN(C(=O)c5cccnc5)CC(=O)N4[C@H]3CO)cc2)cc1`, for which the z-score was -0.5 (inactive). On to `O=C1CN(S(=O)(=O)Cc2ccccc2)C[C@@H]2[C@@H](c3ccc(C#Cc4ccccc4)cc3)[C@@H](CO)N12`, for which the z-score was -0.431 (inactive). On to `O=C(c1ccccc1F)N1CC(=O)N2[C@H](CO)[C@@H](c3ccc(-c4cccnc4)cc3)[C@H]2C1`, for which the z-score is -0.211 (inactive). In the case of `COc1ccccc1-c1ccc([C@@H]2[C@@H](CO)N3CCCCN(C(=O)c4ccncc4)C[C@@H]23)cc1` it was -4.74 (active); in that of `COc1ccc2c3c([nH]c2c1)[C@H](CO)N(C(C)=O)CC31CN(S(=O)(=O)c2cccs2)C1`, 0.716 (inactive).

Take `O=S(=O)(c1ccccc1)N1CCCCN2[C@H](C1)[C@H](c1ccc(-c3ccccc3)cc1)[C@@H]2CO`: the z-score was 2.36 (inactive). For `O=C(c1ccc(F)cc1)N1CCCCN2[C@H](C1)[C@@H](c1ccc(C#CC3(O)CCCC3)cc1)[C@@H]2CO`, the z-score is -3.65 (active). Under `O=C(Nc1cccc(F)c1)N1CC(=O)N2[C@H](C1)[C@H](c1ccc(-c3ccccc3F)cc1)[C@@H]2CO` stands 0.741 (inactive). Turning to `N#C[C@H]1[C@H](c2ccccc2-c2ccc(F)cc2)[C@H](CO)N1C(=O)Cc1ccncc1`, the z-score is 2.04 (inactive). Under `CN(C)C(=O)c1ccc(-c2ccc([C@H]3[C@H](CO)N4CCCCN(S(C)(=O)=O)C[C@@H]34)cc2)cc1` stands 4.37 (inactive); under `COc1cccc(NC(=O)N2[C@@H]3CNC[C@H]2C3c2ccc(-c3ccncc3)cc2)c1` (some centres not stated), 0.421 (inactive) and 0.471 (inactive); under `CC(=O)N1CC2(C1)[C@H](c1ccccc1)[C@@H](CO)N2C(=O)Cc1ccccc1`, -0.887 (inactive).

In the case of `O=C(C1CCCC1)N1CC(=O)N2[C@H](CO)[C@H](c3ccc(Br)cc3)[C@@H]2C1`, the z-score was 1.85 (inactive). Consider `CCCNC(=O)N1[C@@H]2CNC[C@H]1C2c1ccc(-c2cccc(C)c2)cc1` (some centres not stated), for which the z-score was 0.449 (inactive) and -6.06 (active). Turning to `CN(C)CC#Cc1ccc([C@H]2[C@H](CO)N3CCCCN(CC4CC4)C[C@@H]23)cc1`, the z-score is 3 (inactive). Under `N#C[C@@H]1[C@H](c2ccccc2-c2ccccc2F)[C@@H](CO)N1C(=O)C1CCOCC1` stands 3.52 (inactive).

With `COc1ccccc1NC(=O)N1CC(=O)N2[C@H](CO)[C@@H](c3ccc(C#Cc4ccc(F)cc4)cc3)[C@H]2C1`, the z-score is 3.22 (inactive). `CCCNC(=O)N1[C@@H]2CNC[C@H]1C2c1ccc(-c2ccccc2)cc1` (some centres not stated): the z-score was 0.774 (inactive) and 1.73 (inactive). On to `O=C(c1cccc(F)c1)N1CCCCN2[C@H](CO)[C@@H](c3ccc(-c4cncnc4)cc3)[C@H]2C1`, for which the z-score was 1.13 (inactive). `O=C(C[C@@H]1CC[C@H]2NC[C@H](O)COC[C@@H]2O1)NCCN1CCCCC1`: the z-score was 0.878 (inactive). As to `COCC(=O)N1CC2(C1)CN(Cc1ccccc1F)[C@@H](CO)c1[nH]c3cc(OC)ccc3c12`, the z-score was -1.64 (inactive). Under `N#C[C@H]1[C@H](c2ccc(-c3ccccc3)cc2)[C@@H](CO)N1C(=O)Cc1ccccc1` stands 1.03 (inactive); under `COc1ccccc1-c1ccc2c(c1)O[C@@H](CN(C)CC1CCOCC1)[C@H](C)CN([C@@H](C)CO)S2(=O)=O`, -0.56 (inactive). With `CCCNC(=O)N1CC(=O)N2[C@H](C1)[C@@H](c1ccc(C#Cc3ccccc3)cc1)[C@@H]2CO`, the z-score is -4.24 (active). Under `O=C(C1CCCCC1)N1CC(=O)N2[C@H](CO)[C@H](c3ccc(-c4ccccc4F)cc3)[C@H]2C1` stands -2.1 (inactive); under `C[C@H](NC(=O)C[C@H]1CC[C@H]2[C@@H](COC[C@H](O)CN2C(=O)Nc2cccc(Cl)c2)O1)c1ccccc1`, 1.23 (inactive); under `COc1ccc2c3c(n(C)c2c1)[C@@H](CO)N(CC1CC1)CC31CCN(C(=O)c2cccc(F)c2)CC1`, 0.882 (inactive). Take `Cc1ccc(-c2ccc(C3[C@H]4CNC[C@@H]3N4S(=O)(=O)c3ccccc3C)cc2)cc1` (some centres not stated): the z-score was 1.05 (inactive) and 2.8 (inactive). On to `CC(C)CC#Cc1ccc([C@H]2[C@@H](CO)N3C(=O)CN(C(=O)CN4CCOCC4)C[C@H]23)cc1`, for which the z-score was 2.46 (inactive). In the case of `CC(C)C#Cc1ccc([C@@H]2[C@@H](C#N)N(C(=O)C3CC3)[C@@H]2CO)cc1`, the z-score is 1.34 (inactive). In the case of `O=C(Cc1ccccn1)N1CC(=O)N2[C@H](C1)[C@@H](c1ccc(-c3ccccc3)cc1)[C@@H]2CO` it was -6.31 (active). Under `COCC(=O)N1CCCCN2[C@H](CO)[C@@H](c3ccc(-c4ccc(OC)cc4)cc3)[C@@H]2C1` stands -2.67 (inactive); under `COc1ccccc1-c1ccc([C@@H]2[C@@H](CO)N3CCCCN(S(=O)(=O)c4cn(C)cn4)C[C@H]23)cc1`, -2.23 (inactive). Consider `CCC(=O)N1CC[C@H]2[C@@H]1c1cc(-c3ccc(C#N)cc3)ccc1N(C)[C@H]2CO`, for which the z-score was -0.903 (inactive). With `C[C@H](NC(=O)C[C@@H]1C[C@@H]2c3cc(NS(=O)(=O)c4ccc(F)cc4)ccc3O[C@@H]2[C@@H](CO)O1)c1ccccc1`, the z-score was -0.633 (inactive). On to `C[C@@H]1CCCCO[C@H](CN(C)S(=O)(=O)c2cn(C)cn2)[C@H](C)CN([C@H](C)CO)C(=O)c2cc(N(C)C)ccc2O1`, for which the z-score is -0.253 (inactive). Regarding `O=C(C1CCCCC1)N1CC(=O)N2[C@H](CO)[C@@H](c3ccc(-c4ccccc4F)cc3)[C@@H]2C1`, the z-score is -3.81 (active). Regarding `C[C@@H]1CN([C@H](C)CO)C(=O)c2c(c3ccccc3n2C)-c2ccccc2CO[C@H]1CN(C)C(=O)[C@@H](Cc1ccccc1)N(C)C`, the z-score was -1.45 (inactive). With `CC(=O)N1[C@@H](CO)[C@@H](c2ccccc2)[C@@H]1CN(C)C(=O)CN1CCOCC1`, the z-score is 0.517 (inactive). In the case of `COc1ccc2c3c([nH]c2c1)[C@H](CO)N(C(=O)Nc1ccc(F)cc1)CC31CCN(CC2CCOCC2)CC1` it was -0.0173 (inactive); in that of `C/C=C/c1ccc([C@@H]2[C@@H](CO)N3C(=O)CN(C(=O)Nc4cccc(OC)c4)C[C@@H]23)cc1`, 0.379 (inactive). For the compound `O=C(C1CCC1)N1C[C@@H]2N[C@H](C1)C2c1ccc(-c2cncnc2)cc1` (some centres not stated), the z-score was 0.446 (inactive). In the case of `CCCC#Cc1ccc([C@@H]2[C@H](CO)N3CCCCN(S(=O)(=O)c4ccccc4F)C[C@@H]23)cc1` it was -4.86 (active); in that of `COc1ccc(C#Cc2ccc([C@@H]3[C@@H](CO)N4CCCCN(C(=O)c5ccncc5)C[C@@H]34)cc2)cc1`, -0.38 (inactive); in that of `CCCNC(=O)N1[C@H](C#N)[C@@H](c2ccc(C3=CCCC3)cc2)[C@H]1CO`, 0.0932 (inactive). Under `N#C[C@H]1[C@H](c2ccc(C#Cc3ccc(F)cc3)cc2)[C@@H](CO)N1C(=O)C1CCCC1` stands 6.39 (inactive); under `OC[C@H]1[C@@H](c2ccc(C#Cc3ccccc3F)cc2)[C@H]2CN(CC3CCOCC3)CCCCN21`, 0.86 (inactive); under `Cc1cccc(-c2ccc([C@H]3[C@@H](CO)N4CCCCN(Cc5cncnc5)C[C@H]34)cc2)c1`, -5.22 (active).

For the compound `O=C(C1CCC1)N1CC(=O)N2[C@H](CO)[C@H](c3ccc(C#CCc4ccccc4)cc3)[C@@H]2C1`, the z-score is -2.52 (inactive). Consider `O=C(C1CC1)N1CCCCN2[C@H](C1)[C@@H](c1ccc(-c3cccc(F)c3)cc1)[C@@H]2CO`, for which the z-score is -3.66 (active). Turning to `C/C=C/c1ccc([C@H]2[C@@H](CNC(=O)NC(C)C)N(C(=O)C3CCC3)[C@H]2CO)cc1`, the z-score is 1.01 (inactive).

In the case of `Cc1cccc(-c2ccc(C3[C@H]4CNC[C@@H]3N4S(=O)(=O)c3ccccc3F)cc2)c1` (some centres not stated), the z-score is 5.33 (inactive) and 3.85 (inactive).

For the compound `Cc1cccc(-c2ccc([C@@H]3[C@H]4CN(C(=O)c5ccccc5)CC(=O)N4[C@H]3CO)cc2)c1`, the z-score was -8.7 (active). Regarding `CN(C)C(=O)c1cccc(-c2ccc(C3[C@H]4CNC[C@@H]3N4C(=O)Nc3ccccc3F)cc2)c1` (some centres not stated), the z-score was 1.08 (inactive) and 3.82 (inactive). Turning to `O=C(c1cnccn1)N1CC(=O)N2[C@H](C1)[C@H](c1ccc(/C=C/c3ccccc3)cc1)[C@@H]2CO`, the z-score was -7.53 (active). For the compound `OC[C@H]1[C@H](c2ccc(-c3ccccc3F)cc2)[C@H]2CN(Cc3cncnc3)CCCCN21`, the z-score is -3.23 (active). On to `Cn1cnc(S(=O)(=O)N2CCCCN3[C@H](CO)[C@@H](c4ccc(-c5ccc(F)cc5)cc4)[C@@H]3C2)c1`, for which the z-score is 3.91 (inactive). Consider `C[C@H]1CN([C@@H](C)CO)C(=O)CCCn2nncc2CO[C@H]1CN(C)S(=O)(=O)c1ccccc1C#N`, for which the z-score was -0.585 (inactive). As for `N#C[C@@H]1[C@H](c2ccc(C#Cc3ccccc3F)cc2)[C@H](CO)N1C(=O)C1CCCCC1`, the z-score is -0.57 (inactive). On to `O=C(c1ccncc1)N1CCCCN2[C@H](CO)[C@H](c3ccc(-c4ccccc4)cc3)[C@H]2C1`, for which the z-score is -4.53 (active). In the case of `N#C[C@H]1[C@@H](c2ccccc2C2=CCCCC2)[C@H](CO)N1C(=O)c1ccccn1` it was 0.206 (inactive); in that of `COc1ccc(-c2ccc(C3[C@@H]4CN(S(=O)(=O)c5cn(C)cn5)C[C@H]3N4)cc2)cc1` (some centres not stated), 2.29 (inactive); in that of `COc1cccc(C#Cc2ccc([C@@H]3[C@H]4CN(C(=O)Cc5ccccc5)CC(=O)N4[C@H]3CO)cc2)c1`, -0.17 (inactive).
